In the supplement of paper PMC10849652:
The full data set covers some 7,900 targets. This sample favours those with a hit. About 0.6% of all pairs of compound and target were hits. Unmarked numbers belong to inactive results.

How the values were obtained:
Assay in all cases: log2 fold change, soluble protein after heating vs DMSO (PISA); higher = thermal stabilisation; K562 cells, 10 uM, 30 min; active = over 0.2 and 3.5 SD of the protein, either way, in both replicates (recomputed)
[1] = compound: NC(=O)Nc1cc(-c2cccc(F)c2)sc1C(=O)N[C@H]1CCCNC1
Outline: (§1)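 Values are thermal stability changes relative to control samples and are taken from duplicates. They are stated as log2 fold changes. Before quantification by TMTpro 16plex LC-MS/MS with equalised channel sums, K562 cells at 2×10^6 cells/mL were treated with 10 μM compound for 30 min, heated in aliquots for 3 min across 48°C-58°C, pooled, extracted in PBS with 0.5% NP-40 at 4°C, and centrifuged at 21,000xg for 90 min to give the soluble supernatant.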

[2] = compound: NC(=O)c1cnc(N[C@@H]2CCCC[C@@H]2N)nc1Nc1cccc(-n2nccn2)c1
Outline: as §1

[3] = compound: NC1(c2ccc(-c3nc4ccn5c(=O)[nH]nc5c4cc3-c3ccccc3)cc2)CCC1
Outline: as §1

[4] = compound: NCC(=O)Nc1ccc(-n2nc(C(F)(F)F)cc2-c2ccc3c(ccc4ccccc43)c2)cc1
Outline: as §1

[5] = compound: Nc1ccccc1NC(=O)c1ccc(CNC(=O)OCc2cccnc2)cc1 [entinostat]
Outline: as §1

[6] = compound: O=C(CCCCCCC(=O)Nc1ccccc1)NO [vorinostat]
Outline: as §1

[7] = compound: O=C(CCCCCCNC(=O)c1cnc(N(c2ccccc2)c2ccccc2Cl)nc1)NO [citarinostat]
Outline: as §1

[8] = compound: O=C(O)c1ccc2c(c1)nc(Nc1cccc(Cl)c1)c1ccncc12 [silmitasertib]
Outline: as §1

[9] = compound: O=C1NC(=O)C(c2cnc3ccccn23)=C1c1cn2c3c(cc(F)cc13)CN(C(=O)N1CCCCC1)CC2
Outline: as §1

[10] = compound: c1cc(OCCN2CCCCC2)cc(-c2n[nH]c3ccc(-c4nnc[nH]4)cc23)c1
Outline: as §1

[11] = compound: c1cn2cc(-c3ccc4cn[nH]c4c3)nc(Nc3ccc(N4CCOCC4)cc3)c2n1 [entospletinib]
Outline: as §1

Sequence of UniProt Q92609 (Q92609 whole entry, looked up): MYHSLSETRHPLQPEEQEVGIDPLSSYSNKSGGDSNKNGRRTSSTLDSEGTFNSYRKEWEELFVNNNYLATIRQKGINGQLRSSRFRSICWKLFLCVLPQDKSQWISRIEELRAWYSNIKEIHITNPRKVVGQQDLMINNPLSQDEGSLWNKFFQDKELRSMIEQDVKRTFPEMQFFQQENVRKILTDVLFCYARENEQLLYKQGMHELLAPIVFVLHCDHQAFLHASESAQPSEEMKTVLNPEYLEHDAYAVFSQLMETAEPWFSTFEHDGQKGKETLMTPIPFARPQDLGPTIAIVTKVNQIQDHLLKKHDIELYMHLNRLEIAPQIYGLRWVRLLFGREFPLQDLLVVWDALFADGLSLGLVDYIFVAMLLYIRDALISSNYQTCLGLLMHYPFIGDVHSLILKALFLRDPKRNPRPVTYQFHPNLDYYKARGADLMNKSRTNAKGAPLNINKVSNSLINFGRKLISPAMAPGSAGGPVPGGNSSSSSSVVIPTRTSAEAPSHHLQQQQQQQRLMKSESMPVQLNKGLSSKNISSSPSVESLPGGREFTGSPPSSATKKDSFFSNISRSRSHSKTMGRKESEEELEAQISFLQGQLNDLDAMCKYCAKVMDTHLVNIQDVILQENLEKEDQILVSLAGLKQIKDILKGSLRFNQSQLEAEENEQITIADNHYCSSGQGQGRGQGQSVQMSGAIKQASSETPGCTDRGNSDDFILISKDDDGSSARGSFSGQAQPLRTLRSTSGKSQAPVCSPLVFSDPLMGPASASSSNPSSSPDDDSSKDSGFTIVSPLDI
Sequence of UniProt P12931 (P12931 whole entry, looked up): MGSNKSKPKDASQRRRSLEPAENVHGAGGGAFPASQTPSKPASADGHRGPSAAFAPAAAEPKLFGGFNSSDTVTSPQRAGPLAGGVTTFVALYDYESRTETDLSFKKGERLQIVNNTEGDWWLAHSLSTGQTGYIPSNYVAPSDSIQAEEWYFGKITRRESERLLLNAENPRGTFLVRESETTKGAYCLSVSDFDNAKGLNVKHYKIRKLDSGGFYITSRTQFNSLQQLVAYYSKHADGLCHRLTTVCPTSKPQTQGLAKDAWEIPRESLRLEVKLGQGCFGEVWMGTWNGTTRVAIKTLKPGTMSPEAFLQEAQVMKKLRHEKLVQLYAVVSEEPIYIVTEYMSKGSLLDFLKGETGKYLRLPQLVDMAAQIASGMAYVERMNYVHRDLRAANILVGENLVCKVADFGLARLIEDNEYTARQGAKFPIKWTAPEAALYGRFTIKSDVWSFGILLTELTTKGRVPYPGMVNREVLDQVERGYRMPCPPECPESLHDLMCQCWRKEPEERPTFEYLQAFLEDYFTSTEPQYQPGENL
Sequence of UniProt Q01085 (Q01085 whole entry, looked up): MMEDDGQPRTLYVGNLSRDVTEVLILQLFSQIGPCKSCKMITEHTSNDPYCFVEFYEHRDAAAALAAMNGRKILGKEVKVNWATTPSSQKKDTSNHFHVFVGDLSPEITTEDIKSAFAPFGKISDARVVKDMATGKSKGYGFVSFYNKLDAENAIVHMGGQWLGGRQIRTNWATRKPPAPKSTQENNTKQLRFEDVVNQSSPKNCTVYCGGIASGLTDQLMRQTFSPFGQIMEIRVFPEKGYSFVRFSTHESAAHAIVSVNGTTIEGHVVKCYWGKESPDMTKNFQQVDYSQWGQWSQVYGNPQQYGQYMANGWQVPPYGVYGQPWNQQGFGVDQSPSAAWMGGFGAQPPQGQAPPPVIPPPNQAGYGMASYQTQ
Sequence of UniProt Q9BSF4 (Q9BSF4 whole entry, looked up): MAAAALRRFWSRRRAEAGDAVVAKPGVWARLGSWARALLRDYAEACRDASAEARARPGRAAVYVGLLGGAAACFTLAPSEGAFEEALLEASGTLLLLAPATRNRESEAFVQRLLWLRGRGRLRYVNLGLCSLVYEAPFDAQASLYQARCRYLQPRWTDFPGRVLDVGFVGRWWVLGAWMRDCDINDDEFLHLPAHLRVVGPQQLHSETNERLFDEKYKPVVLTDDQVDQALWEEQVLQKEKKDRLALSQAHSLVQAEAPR
Sequence of UniProt O60749 (O60749 whole entry, looked up): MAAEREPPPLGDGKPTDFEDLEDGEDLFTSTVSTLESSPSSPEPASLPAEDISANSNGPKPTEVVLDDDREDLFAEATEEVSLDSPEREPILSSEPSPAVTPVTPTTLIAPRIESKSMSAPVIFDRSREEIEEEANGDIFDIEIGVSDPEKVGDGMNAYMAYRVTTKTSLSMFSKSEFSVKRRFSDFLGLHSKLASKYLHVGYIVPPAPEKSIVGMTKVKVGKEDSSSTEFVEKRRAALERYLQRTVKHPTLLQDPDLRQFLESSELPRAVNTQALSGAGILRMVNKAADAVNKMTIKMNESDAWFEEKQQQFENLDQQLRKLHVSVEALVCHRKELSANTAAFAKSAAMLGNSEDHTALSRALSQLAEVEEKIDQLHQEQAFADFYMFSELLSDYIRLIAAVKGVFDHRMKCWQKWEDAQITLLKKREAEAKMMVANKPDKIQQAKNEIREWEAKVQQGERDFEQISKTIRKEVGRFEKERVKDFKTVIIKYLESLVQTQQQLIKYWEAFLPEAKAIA
Sequence of UniProt Q9Y4R8 (Q9Y4R8 whole entry, looked up): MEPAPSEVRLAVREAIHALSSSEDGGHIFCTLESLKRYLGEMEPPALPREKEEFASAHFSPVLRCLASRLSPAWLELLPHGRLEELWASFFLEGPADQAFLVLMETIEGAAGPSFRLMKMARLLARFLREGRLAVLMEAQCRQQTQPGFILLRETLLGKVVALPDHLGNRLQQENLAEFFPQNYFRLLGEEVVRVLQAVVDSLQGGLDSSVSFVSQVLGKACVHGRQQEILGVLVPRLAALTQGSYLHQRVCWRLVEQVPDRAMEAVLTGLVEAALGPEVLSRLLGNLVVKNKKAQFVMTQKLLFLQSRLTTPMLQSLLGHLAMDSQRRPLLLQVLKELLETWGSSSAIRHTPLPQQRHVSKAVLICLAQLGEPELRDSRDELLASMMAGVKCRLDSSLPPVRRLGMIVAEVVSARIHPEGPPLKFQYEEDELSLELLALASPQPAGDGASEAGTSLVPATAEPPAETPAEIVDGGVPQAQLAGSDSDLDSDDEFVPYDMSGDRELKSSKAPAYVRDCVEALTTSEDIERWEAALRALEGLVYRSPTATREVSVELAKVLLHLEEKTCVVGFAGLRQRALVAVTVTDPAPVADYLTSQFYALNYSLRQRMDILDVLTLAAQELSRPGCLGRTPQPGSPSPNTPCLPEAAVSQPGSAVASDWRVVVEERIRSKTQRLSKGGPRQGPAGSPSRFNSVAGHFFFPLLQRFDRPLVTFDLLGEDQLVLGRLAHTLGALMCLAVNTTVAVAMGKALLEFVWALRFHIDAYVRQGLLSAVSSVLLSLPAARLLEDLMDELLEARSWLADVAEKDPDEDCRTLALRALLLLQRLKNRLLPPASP
Sequence of UniProt O00193 (O00193 whole entry, looked up): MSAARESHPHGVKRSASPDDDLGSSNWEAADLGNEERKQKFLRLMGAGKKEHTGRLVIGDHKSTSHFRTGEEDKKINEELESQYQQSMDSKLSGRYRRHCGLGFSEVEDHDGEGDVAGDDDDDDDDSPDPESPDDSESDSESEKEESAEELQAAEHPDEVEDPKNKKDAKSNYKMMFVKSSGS
Sequence of UniProt Q9UKI8 (Q9UKI8 whole entry, looked up): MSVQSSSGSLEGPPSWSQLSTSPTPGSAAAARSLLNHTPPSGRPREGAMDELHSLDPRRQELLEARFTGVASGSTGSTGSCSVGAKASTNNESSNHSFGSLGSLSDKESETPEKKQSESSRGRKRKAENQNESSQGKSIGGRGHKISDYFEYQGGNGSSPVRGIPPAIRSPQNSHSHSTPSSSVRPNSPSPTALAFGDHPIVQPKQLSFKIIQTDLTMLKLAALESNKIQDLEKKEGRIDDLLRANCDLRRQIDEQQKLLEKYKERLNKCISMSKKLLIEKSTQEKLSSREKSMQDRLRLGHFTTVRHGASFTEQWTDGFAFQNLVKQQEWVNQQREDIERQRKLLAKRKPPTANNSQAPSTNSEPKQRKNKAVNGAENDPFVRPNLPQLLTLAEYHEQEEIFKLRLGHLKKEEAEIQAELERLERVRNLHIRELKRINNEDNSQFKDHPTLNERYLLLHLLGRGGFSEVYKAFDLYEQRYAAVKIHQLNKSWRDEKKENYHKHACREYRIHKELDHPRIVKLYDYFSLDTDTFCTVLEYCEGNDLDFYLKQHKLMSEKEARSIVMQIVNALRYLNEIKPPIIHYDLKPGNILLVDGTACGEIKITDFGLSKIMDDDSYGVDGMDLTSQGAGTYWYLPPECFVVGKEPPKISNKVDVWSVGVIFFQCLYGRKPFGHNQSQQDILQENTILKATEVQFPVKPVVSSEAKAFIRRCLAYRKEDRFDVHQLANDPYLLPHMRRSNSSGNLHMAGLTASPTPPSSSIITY
Sequence of UniProt Q13573 (Q13573 whole entry, looked up): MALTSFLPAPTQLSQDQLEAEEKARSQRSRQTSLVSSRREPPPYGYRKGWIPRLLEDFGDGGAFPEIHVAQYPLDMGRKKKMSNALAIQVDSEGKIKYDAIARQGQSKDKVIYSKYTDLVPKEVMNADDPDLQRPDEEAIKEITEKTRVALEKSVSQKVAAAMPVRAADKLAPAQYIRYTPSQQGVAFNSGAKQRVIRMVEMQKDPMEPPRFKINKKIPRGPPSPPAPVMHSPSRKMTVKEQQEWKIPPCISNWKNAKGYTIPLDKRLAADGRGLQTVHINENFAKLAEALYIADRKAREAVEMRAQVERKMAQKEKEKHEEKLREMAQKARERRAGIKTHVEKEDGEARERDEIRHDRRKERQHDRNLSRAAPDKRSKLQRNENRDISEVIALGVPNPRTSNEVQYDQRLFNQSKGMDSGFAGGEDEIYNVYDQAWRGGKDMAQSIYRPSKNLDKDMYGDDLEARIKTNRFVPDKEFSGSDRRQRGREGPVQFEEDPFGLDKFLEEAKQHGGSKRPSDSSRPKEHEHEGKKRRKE
Sequence of UniProt P51571 (P51571 whole entry, looked up): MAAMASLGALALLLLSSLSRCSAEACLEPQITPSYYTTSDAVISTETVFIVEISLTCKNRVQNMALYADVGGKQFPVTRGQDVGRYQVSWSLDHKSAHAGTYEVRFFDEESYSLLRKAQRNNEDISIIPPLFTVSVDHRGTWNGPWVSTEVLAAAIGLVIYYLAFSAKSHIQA

Target | log2 fold change [1] | log2 fold change [2] | log2 fold change [3] | log2 fold change [4] | log2 fold change [5] | log2 fold change [6] | log2 fold change [7] | log2 fold change [8] | log2 fold change [9] | log2 fold change [10] | log2 fold change [11]
SRSF7 (UniProt Q16629) | 0 | 0.13 | 0.525 | 0.027 | -0.079 | 0 | -0.132 | -0.144 | 0.357 | -0.33 | 0.197
SMG1 (UniProt Q96Q15) | -0.073 | -0.111 | -0.101 | -0.073 | -0.097 | -0.012 | 0.024 | 0.142 | 0.013 | -0.187 | -0.004
ST3GAL2 (UniProt Q16842) | -0.066 | 0.101 | -0.04 | 0.008 | -0.028 | -0.013 | 0.008 | -0.003 | -0.016 | -0.05 | 0.167
TIMM29 (UniProt Q9BSF4) | -0.16 | -0.024 | -0.069 | -0.011 | -0.04 | -0.093 | -0.016 | 0.006 | -0.08 | -0.004 | 0.033
STOM (UniProt P27105) | -0.104 | -0.043 | -0.069 | -0.019 | -0.003 | 0.025 | 0.007 | 0.067 | 0.042 | -0.091 | 0.048
STK4 (UniProt Q13043) | 0.248 (active) | -0.031 | -0.1 | 0.006 | -0.041 | 0.011 | 0.064 | -0.015 | -0.031 | -0.122 | -0.024
TARS2 (UniProt Q9BW92) | 0.008 | -0.018 | -0.27 (active) | -0.031 | 0.011 | -0.051 | 0.038 | -0.005 | -0.057 | -0.008 | -0.072
TIMM13 (UniProt Q9Y5L4) | 0.114 | 0.031 | -0.027 | 0.012 | 0.01 | 0.031 | 0.117 | -0.016 | 0.152 | 0.107 | -0.086
TLK1 (UniProt Q9UKI8) | -0.062 | -0.074 | -0.063 | -0.034 | 0.042 | 0.027 | 0.049 | -0.002 | 0.002 | -0.074 | 0.001
TELO2 (UniProt Q9Y4R8) | -0.039 | -0.1 | -0.207 | 0.037 | 0.039 | 0.137 | 0.009 | 0.067 | 0.117 | -0.075 | 0.044
SNW1 (UniProt Q13573) | 0.034 | 0.019 | 0.017 | 0.02 | -0.056 | -0.044 | -0.019 | 0.062 | 0.05 | -0.05 | 0.087
SNX2 (UniProt O60749) | -0.001 | -0.204 | -0.146 | 0 | 0.092 | 0.093 | 0.062 | -0.068 | -0.044 | -0.082 | -0.015
SMDT1 (UniProt Q9H4I9) | -0.062 | 0.032 | -0.061 | -0.039 | 0.01 | -0.038 | 0.002 | 0.041 | -0.011 | -0.001 | 0.01
SLC30A7 (UniProt Q8NEW0) | -0.035 | 0.013 | -0.276 | -0.178 | 0.024 | -0.024 | -0.028 | 0.039 | 0.025 | -0.032 | -0.201
TIMM44 (UniProt O43615) | -0.085 | -0.141 | -0.372 (active) | -0.023 | 0.084 | 0.04 | 0.066 | -0.041 | -0.027 | -0.048 | -0.036
SNX3 (UniProt O60493) | -0.014 | -0.241 | -0.19 | -0.001 | 0.025 | 0.105 | 0.048 | 0.132 | -0.037 | -0.116 | 0.084
TIAL1 isoform 2 (UniProt Q01085) | -0.014 | -0.026 | -0.05 | -0.048 | -0.005 | 0.025 | -0.002 | -0.003 | 0.003 | -0.036 | 0.003
SPART (UniProt Q8N0X7) | -0.032 | -0.105 | -0.053 | 0.006 | 0.043 | -0.032 | 0.015 | 0.081 | -0.024 | 0.04 | -0.005
TBC1D5 isoform 2 (UniProt Q92609) | -0.006 | -0.103 | -0.233 | -0.058 | 0.029 | 0.086 | 0.111 | 0.031 | -0.076 | -0.094 | -0.02
SURF1 (UniProt Q15526) | -0.007 | 0.014 | -0.176 | -0.135 | 0.077 | 0.059 | 0.112 | -0.04 | -0.031 | -0.043 | 0.029
TCERG1 (UniProt O14776) | -0.026 | -0.075 | -0.123 | -0.112 | 0.159 | 0.129 | 0.129 | 0.022 | -0.153 | 0 | -0.043
SSR4 (UniProt P51571) | 0.032 | -0.013 | -0.011 | 0.023 | -0.011 | 0 | 0.019 | -0.029 | 0.004 | -0.056 | -0.021
SMAP (UniProt O00193) | 0.007 | -0.021 | 0.12 | 0.013 | 0.016 | -0.047 | -0.029 | -0.033 | 0.006 | 0.02 | 0.07
SYF2 (UniProt O95926) | 0.099 | 0.089 | -0.032 | 0.101 | -0.022 | -0.11 | -0.069 | 0.016 | 0.14 | -0.153 | 0.143
TFR2 (UniProt Q9UP52) | -0.039 | -0.004 | -0.601 (active) | 0.007 | 0.007 | 0.002 | 0.033 | -0.001 | -0.035 | -0.067 | 0.052
STEAP3 isoform 2 (UniProt Q658P3) | -0.13 | 0.076 | -0.042 | -0.006 | 0.008 | 0.086 | 0.013 | 0 | -0.028 | -0.082 | -0.038
SRC isoform 2 (UniProt P12931) | -0.578 (active) | 0.006 | 0.049 | -0.088 | 0.12 | 0.079 | -0.104 | 0.122 | 0.093 | 0.199 | 0.02
